# Measured values: PubChem BioAssay (EPA / NIEHS)
# Values joined by “and” are separate entries in the source; they are usually repeats but may differ in a detail not shown here. Equal values may be shown once. Results filed as inconclusive are left out. More than one record can exist for a structure, and the calls need not agree. Active and inactive are the calls of the source. The calls were made as follows: active = hit-call score of the fitted dose curve at least 0.9, where 1 is the maximum; inconclusive = response in the unintended direction; inactive = score below 0.9.
# System: not listed separately
# Test: TOX21_p53_BLA_p4_viability: Viability Assessment in the Tox21 HCT-116 p53 Agonism Beta-lactamase Assay, Phase 4 (AID 2283597);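 also: hits lower the luminescence signal meaning cytotoxicity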
# In short: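 Following a 16 h exposure at 37C, the treated HCT116 wells were first read for the FRET ratio. They were then lysed with CellTiter-Glo, and ATP luminescence was recorded after 30 min at room temperature.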
row,Compound,outcome
1,C[N+]1(C)[C@@H]2CC[C@H]1CC(OC(=O)c1c[nH]c3ccccc13)C2 (some centres undefined),inactive
2,C[C@]1(O)CC[C@H]2[C@@H]3CCC4=CC(=O)CC[C@]4(C)[C@@]3(F)[C@@H](O)C[C@@]21C,inactive
3,CNC(C)CC1CCCCC1 (centres undefined),inactive
4,COC1=CC=C2[C@H]3Cc4ccc(OC)c5c4[C@@]2(CCN3C)[C@H]1O5,inactive
5,COc1ccc(C(=O)N2CCCC2=O)cc1,inactive
6,CNN,inactive
7,CCN(CCO)CCn1c(Cc2ccccc2)nc2c1c(=O)n(C)c(=O)n2C,inactive
8,CCCCc1ccc(C(=O)O)nc1,inactive
9,C=C[C@H]1CN2CC[C@H]1C[C@H]2[C@H](OC(=O)OCC)c1ccnc2ccc(OC)cc12,inactive
10,Brc1c(Br)c(Br)c(Br)c(Br)c1Br,inactive
11,COc1ccc2c(c1)C13CCCC[C@@H]1C(C2)N(C)CC3 (some centres undefined),inactive
12,c1ccc(C2CC2)c(OCC2=NCCN2)c1,inactive
13,O=C(Cl)c1ccccc1F,inactive
14,CC(C)Br,inactive
15,O=C(C[C@@H]1NCCC[C@H]1O)Cn1cnc2cc(Br)c(Cl)cc2c1=O,inactive
16,C#CC(C)(O)CC (centres undefined),inactive
17,Cc1ncc2n1-c1ccc(Cl)cc1C(c1ccccc1F)=NC2,inactive
18,Clc1cccc(N2CCNCC2)c1,inactive
19,Clc1ccc(C(Cl)(Cl)Cl)cc1Cl,inactive
20,CC(=O)OC1(c2ccccc2)CCN(CCc2ccccc2)CC1,inactive
21,COC(=O)C(Cl)C(=O)OC,inactive
22,C[N+](C)(C)CCOC(=O)C(O)(c1ccccc1)c1ccccc1,inactive
23,CC(=O)OCC(=O)[C@H]1CC[C@H]2[C@@H]3CC[C@H]4C[C@H](O)CC[C@]4(C)[C@H]3C(=O)C[C@]12C,inactive
24,C[C@@H]([C@H](O)c1ccccc1)N(C)C,inactive

# Biological target: Cellular tumor antigen p53 (Homo sapiens) (UniProt P04637)
# Test: TOX21_p53_BLA_p5_ratio: Tox21 HCT-116 p53 Agonism Beta-lactamase Assay, Ratio, Phase 5 (AID 2283599)
# In short: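 Beta-lactamase reporter ratio (blue 460 nm over green 530 nm, 405 nm excitation) after 2 h CCF4-AM loading, in HCT-116 cells exposed 16 h at 37 C to compounds pinned at 217-fold dilution. Increases relative to DMSO baseline scored.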
# Sequence of Cellular tumor antigen p53 (Homo sapiens) (P04637 whole entry, looked up): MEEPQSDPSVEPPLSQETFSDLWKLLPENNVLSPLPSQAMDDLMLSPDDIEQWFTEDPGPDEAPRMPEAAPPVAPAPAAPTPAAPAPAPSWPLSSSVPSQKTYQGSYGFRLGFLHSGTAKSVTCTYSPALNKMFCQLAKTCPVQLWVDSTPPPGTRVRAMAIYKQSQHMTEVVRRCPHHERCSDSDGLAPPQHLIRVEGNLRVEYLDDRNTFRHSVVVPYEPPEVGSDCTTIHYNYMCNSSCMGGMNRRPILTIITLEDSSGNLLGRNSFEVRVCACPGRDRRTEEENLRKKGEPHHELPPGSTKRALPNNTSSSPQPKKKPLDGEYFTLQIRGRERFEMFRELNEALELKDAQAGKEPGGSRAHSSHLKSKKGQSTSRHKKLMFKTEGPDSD
Compound,outcome,AC50
C[N+]1(C)[C@@H]2CC[C@H]1CC(OC(=O)c1c[nH]c3ccccc13)C2 (some centres undefined),inactive,–
CNC(C)CC1CCCCC1 (centres undefined),inactive,–
COC1=CC=C2[C@H]3Cc4ccc(OC)c5c4[C@@]2(CCN3C)[C@H]1O5,inactive,–
CCCCCCCCCCCCCCCCn1cc[n+](C)c1,inactive,78.3 µM (active) and 41.3 µM (active)
COc1ccc(C(=O)N2CCCC2=O)cc1,inactive,–
Cc1ccc(-c2nc3ccc(C)cn3c2CC(=O)N(C)C)cc1,inactive,–
CCN(CCO)CCn1c(Cc2ccccc2)nc2c1c(=O)n(C)c(=O)n2C,inactive,–
C[C@H]1CCC[C@H](O)CCCCCc2cc(O)cc(O)c2C(=O)O1,inactive,–
C=C[C@H]1CN2CC[C@H]1C[C@H]2[C@H](OC(=O)OCC)c1ccnc2ccc(OC)cc12,inactive,–
C=C(C#N)CCC#N,inactive,–
Brc1c(Br)c(Br)c(Br)c(Br)c1Br,inactive,–
C=C(Cl)CSC(=S)N(CC)CC,inactive,–
COc1ccc2c(c1)C13CCCC[C@@H]1C(C2)N(C)CC3 (some centres undefined),inactive,–
c1ccc(C2CC2)c(OCC2=NCCN2)c1,inactive,–
O=C(Cl)c1ccccc1F,inactive,–
C#CC(C)(O)CC (centres undefined),inactive,–
Cc1ncc2n1-c1ccc(Cl)cc1C(c1ccccc1F)=NC2,inactive,–
Clc1cccc(N2CCNCC2)c1,inactive,–
Clc1ccc(C(Cl)(Cl)Cl)cc1Cl,inactive,–
CC(=O)OCC(=O)[C@H]1CC[C@H]2[C@@H]3CC[C@H]4C[C@H](O)CC[C@]4(C)[C@H]3C(=O)C[C@]12C,inactive,–
C[C@@H]([C@H](O)c1ccccc1)N(C)C,inactive,–

# System: not listed separately
# Test: TOX21_p53_BLA_p5_viability: Viability Assessment in the Tox21 HCT-116 p53 Agonism Beta-lactamase Assay, Phase 5 (AID 2283600)
# In short: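 After the 460/530 nm beta-lactamase measurement, the wells received an ATP-detection luciferase reagent; signal was read 30 min later at RT. Compound treatment lasted 16 h on cells pre-incubated 5 h post-seeding.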
row,Compound,outcome
1,C[N+]1(C)[C@@H]2CC[C@H]1CC(OC(=O)c1c[nH]c3ccccc13)C2 (some centres undefined),inactive
2,C[C@]1(O)CC[C@H]2[C@@H]3CCC4=CC(=O)CC[C@]4(C)[C@@]3(F)[C@@H](O)C[C@@]21C,inactive
3,CC(N)=S,inactive
4,CCSCc1ccccc1OC(=O)NC,inactive
5,COC1=CC=C2[C@H]3Cc4ccc(OC)c5c4[C@@]2(CCN3C)[C@H]1O5,inactive
6,COc1ccc(C(=O)N2CCCC2=O)cc1,inactive
7,CNN,inactive
8,Cc1ccc(-c2nc3ccc(C)cn3c2CC(=O)N(C)C)cc1,inactive
9,CCBr,inactive
10,C[C@H]1CCC[C@H](O)CCCCCc2cc(O)cc(O)c2C(=O)O1,inactive
11,CCCCc1ccc(C(=O)O)nc1,inactive
12,C=C[C@H]1CN2CC[C@H]1C[C@H]2[C@H](OC(=O)OCC)c1ccnc2ccc(OC)cc12,inactive
13,C=C(C#N)CCC#N,inactive
14,Brc1c(Br)c(Br)c(Br)c(Br)c1Br,inactive
15,Cc1nc(N)nc(N)n1,inactive
16,c1ccc(C2CC2)c(OCC2=NCCN2)c1,inactive
17,O=C(Cl)c1ccccc1F,inactive
18,O=C(C[C@@H]1NCCC[C@H]1O)Cn1cnc2cc(Br)c(Cl)cc2c1=O,inactive
19,C#CC(C)(O)CC (centres undefined),inactive
20,Clc1ccc(C(Cl)(Cl)Cl)cc1Cl,inactive
21,COC(=O)C(Cl)C(=O)OC,inactive
22,C[N+](C)(C)CCOC(=O)C(O)(c1ccccc1)c1ccccc1,inactive
23,CC(=O)OCC(=O)[C@H]1CC[C@H]2[C@@H]3CC[C@H]4C[C@H](O)CC[C@]4(C)[C@H]3C(=O)C[C@]12C,inactive
